# Source: PubChem BioAssay
# Pin1 inh = blocks the human prolyl isomerase Pin1; Q13526; Pin1 FP peptide displacement, HiFluor488, 10 min; Potency, µM (series often up to 115 µM), for inactives: at the top dose activity, negative = inhibition, actives largely listed as inhibitors; 390,000 tested, 0.009% active; AID 504891; active = well fitted inhibition curve with a large enough effect in the polarisation, with a control signal flat, not every such curve was filed as active; inconclusive = small, poorly fitted or top-dose-only effect, or effect the other way, or a change in a side signal; inactive = no such curve, though single readings can be large or run the other way; the % refers to the polarisation; note: potency is the fitted concentration of half-maximal effect; % is set by controls: 0 for no effect and ±100 for the full control effect
# Akt phos inh = inhibitors of Akt phosphorylation; 360,000 tested, 0.32% active; activity change, % for hits at 50 µM; Neuro2A IGF-stimulated pAkt S473 HTRF, 20 min; hits give low values; in the data active = activity change below about -80%; inconclusive = mostly about -51% to -80%; note: % is set by controls: 0 for no effect and ±100 for the full control effect
#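 Neuro2A cells (4,500/well, DMEM with 0.5% FBS) were treated with compound at a single 50 µM final concentration, stimulated with 6 nM IGF for 20 min at 37 °C, and lysed. Phospho-Akt Ser473 was read by HTRF as 665/615 ratio ×10^4.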
# rTrxR1 inhibitor = blocks rat thioredoxin reductase 1; O89049; recombinant rTrxR1, NADPH fluorescence consumption, selenite substrate; Potency, µM (doses to about 114 µM), inactives show at the highest dose activity change, negative = inhibition, actives largely listed as inhibitors; 390,000 tested, 1% active; AID 588453; note: potency is the fitted concentration of half-maximal effect; % is set by controls: 0 for no effect and ±100 for the full control effect; nearly all actives have a fitted effect of over 65% in size
# Target sequence (O89049 whole entry, looked up): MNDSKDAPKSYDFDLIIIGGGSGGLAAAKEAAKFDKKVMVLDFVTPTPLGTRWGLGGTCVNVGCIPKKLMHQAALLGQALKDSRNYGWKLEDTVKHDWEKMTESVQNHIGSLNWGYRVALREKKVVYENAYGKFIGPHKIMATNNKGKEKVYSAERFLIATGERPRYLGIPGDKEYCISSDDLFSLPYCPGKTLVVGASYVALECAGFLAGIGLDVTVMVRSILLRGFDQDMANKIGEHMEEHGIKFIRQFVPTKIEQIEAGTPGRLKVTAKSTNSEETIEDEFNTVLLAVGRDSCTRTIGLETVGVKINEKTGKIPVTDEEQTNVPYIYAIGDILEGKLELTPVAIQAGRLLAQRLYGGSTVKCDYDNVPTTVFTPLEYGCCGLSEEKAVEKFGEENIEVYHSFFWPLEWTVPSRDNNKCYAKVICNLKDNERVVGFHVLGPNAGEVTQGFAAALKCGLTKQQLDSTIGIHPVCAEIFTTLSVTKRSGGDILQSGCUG
#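 Rat TrxR1 (90 nM in the dispensed reagent) was pre-reduced with 400 uM NADPH for 5 min at room temperature, then incubated with compound for 15 min. After 400 uM selenite was added, NADPH fluorescence (Ex 340/Em 450 nm) was followed for 8 min.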
# TrxR1 substrate = rat thioredoxin reductase 1 substrate activity | O89049 | purified TrxR1 substrate turnover, NADPH consumption readout | Potency, µM (doses to about 114 µM), without a hit: top-dose activity change, negative = substrate turnover | 390,000 tested, 0.01% active | AID 588456; note: potency is the fitted concentration of half-maximal effect; % is set by controls: 0 for no effect and ±100 for the full control effect; nearly all actives have a fitted effect of over 50% in size
#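 Rat TrxR1, dispensed at 90 nM, was prereduced with 400 uM NADPH (final) for 5 min at ~22 deg C, then incubated with compound 15 min before 400 uM selenite. A first-read NADPH fluorescence drop versus no-compound background flagged substrates.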
# A-T KAP1 phos = candidate therapy for ataxia-telangiectasia; F2112 A-T fibroblasts, KAP-1 phosphorylation AlphaLISA; neocarzinostatin DNA damage 30 min before lysis; Potency, µM (titrated, usually from 57.5 µM), for the others: top-dose activation, actives largely listed as activators; 320,000 tested, 0.19% active; note: potency is the fitted concentration of half-maximal effect; % of control where 0% means no effect; nearly all actives have a fitted effect of over 45% in size
#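 hTERT-immortalized A-T patient fibroblasts (F2112), 500 cells/well in OPTI-MEM, 1% FBS, got compounds for 60 min, then NCS for 30 min at 37C. Lysates were then assayed for phospho-KAP-1 by AlphaLISA (anti-pKAP1 donor, anti-KAP1 acceptor beads), 6 hr at 25C.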
# N370S GC = inhibitors or activators of N370S glucocerebrosidase for Gaucher disease | P04062 | Potency, µM (series often up to 59.4 µM), for the others: top-dose activity change, negative = inhibition, hits mostly inhibitors | 330,000 tested, 0.092% active | N370S GC spleen homogenate, 4MU-glucoside fluorescence;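 note: potency is the fitted concentration of half-maximal effect; 0% = full enzyme activity and -100% = no enzyme basal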
# An asterisk follows results filed as active; i = inactive; ? = inconclusive; · = not tested or not shown; [ ] = remark or other dose. An excerpt weighted towards active compounds, which were near 1.4% of everything screened. Unless noted, calls come from the whole dose curve; as a rule, active = well fitted curve in the direction sought with a large enough effect; inconclusive = small, poorly fitted or top-dose-only effect, or another doubt; inactive = no such curve, though single readings can be large; an effect the other way counts as inactive or inconclusive.
SMILES,Pin1 inh,Akt phos inh,rTrxR1 inhibitor,TrxR1 substrate,A-T KAP1 phos,N370S GC
COc1ccc(N(CCC#N)C(=O)/C(C#N)=C\c2cccs2)cc1,-4%,i,2%,-2%,3.2µM*,-2%
Cn1c(CSc2nc3ccccc3s2)nnc1SCC(=O)NCCCN1CCOCC1,3%,-136%*,-5%,7%[57.1 µM],·,-6%
O=C1C(=Cc2ccco2)CCCC1=Cc1ccco1,21%,i,45µM*,?,·,·
O=C(CCS(=O)(=O)c1nc(-c2cccs2)cc(C(F)(F)F)n1)Nc1ccc(OC(F)(F)F)cc1,-1%,·,-3%,6%,·,·
CCC(=O)NC(c1ccco1)c1cc(Cl)c2c(c1O)NCCC2 (stereo not given),-1%,·,·,·,·,·
N#CCCn1cc(C=C(C#N)C#N)c(-c2ccc(-c3ccccc3)cc2)n1,27%,i,79µM*,16%,11%,6%
COC(=O)CCCC1=CC2=C(c3ccccc3)C(=O)C(C)(OC(=O)C3CCCC3)C(=O)C2=CN1Cc1ccccc1 (stereo not given),·,·,·,·,·,0%[12.8 µM]
Cc1ccn2c(NCc3ccccc3)c(-c3cccs3)nc2c1,0%,i,14%[57.1 µM],-12%[57.1 µM],2%,11µM*
CC(=O)Nc1ccc(S(=O)(=O)CCC(=O)O)cc1,-10%,i,-15%,-4%,3%,7%
CCc1ccc(NC(=O)C2CCCN(S(=O)(=O)c3cccc4cccnc34)C2)cc1 (stereo not given),7%,·,21%,3%,·,·
O=P(O)(CCc1ccccc1)C(O)c1ccccc1 (stereo not given),-4%,i,17%,7%[57.1 µM],12%,-3%
COC(=O)c1cc(NC(=O)c2ccccc2)c(=O)oc1C,-7%,i,12%[11.4 µM],5%[11.4 µM],-1%,0%
COc1ccc(-c2onc(C)c2C)cc1S(=O)(=O)N1CCc2ccccc21,9%,·,15%[57.1 µM],-3%[57.1 µM],·,·
CCOC(=O)C1C(=O)NC(N2CCN(Cc3ccccc3)CC2)=NC1c1ccccc1 (stereo not given),-4%,-87%*,30%,18%,·,1%
CC(O)CNc1nc2c(c(=O)n(C)c(=O)n2C)n1CCc1ccccc1 (stereo not given),-1%,-112%*,-14%,-7%,2%,5%
COc1ccc(-c2noc(-c3ccccc3C(=O)NCc3ccco3)n2)cc1OC,2%,i,?,-2%,-1%,-3%
Cc1scc(C(=O)NCc2ccco2)c1-c1ccccc1,-1%,·,14µM*,-1%,6%,6%
Cc1cc2c(s1)c1cnn(Cc3cccc(C(F)(F)F)c3)c(=O)c1n2C,1%,·,·,·,·,·
Cc1ccc(-n2c(SCC(=O)NCC3CCCO3)nnc2-c2ccoc2C)cc1 (stereo not given),?,i,9%,8%,15%,-1%
Cc1ccc(S(=O)(=O)N2CCN(c3nc(-n4ccnc4)nc4ccccc34)CC2)cc1,·,·,23%,22%,·,·
CCC(=O)N(CCC(c1ccccc1)c1ccco1)Cc1cccs1 (stereo not given),11%,i,-40%[57.1 µM],9%[11.4 µM],5%,?
CS(=O)(=O)c1ncc(Cl)c(C(=O)Nc2ccc(OC(F)F)cc2)n1,1%,i,40µM*,-13%,-2%,-18%
Cc1c(NC(=O)Cc2ccc(F)cc2)cccc1-c1nc2cccnc2s1,0%,·,25%,6%,·,·
Brc1ccc(C2C=Cc3ccccc32)cc1 (stereo not given),·,·,?,-3%,·,·
Fc1cc(F)cc(Nc2nc(NC3CCCC3)nc(C3CO3)n2)c1 (stereo not given),3%,·,·,·,·,·
SMILES,Pin1 inh,Akt phos inh,rTrxR1 inhibitor,TrxR1 substrate,A-T KAP1 phos,N370S GC
CCN(CC(=O)Nc1cc(Cl)ccc1C)C(=O)CCOc1ccccc1C,-2%,i,40µM*,4%,11%,-3%
CCCc1cc(=O)oc2cc(OC(=O)CN3C(=O)NC4(CCCC4)C3=O)ccc12,-12%,i,79µM*,396%,12%,?
CC(=O)c1ccc(-c2csc3ncnc(Sc4nnnn4C)c23)cc1,0%,·,·,·,·,·
Cc1cc(=O)oc2c3c(ccc12)OCN(Cc1ccc(Cl)cc1)C3,-12%,·,20µM*,916%,·,·
O=C(COC(=O)c1ccc(Br)o1)NCCCc1ccccc1,0%,i,11%,3%,-1%,3%
CS(=O)(=O)c1ccc(C(=O)Nc2ccc(N3CCOCC3)cc2)c(Cl)c1,0%,i,13%[57.1 µM],0%[57.1 µM],-9%,0%
